TIM10 inh – growth inhibitors of isogenic TIM10 control yeast, primary screen, counter-screen for tim10-1 yeast inhibitor project, luminescence, uHTS | S. cerevisiae TIM10 strain growth, BacTiter-Glo luminescence, 24 h | inhibition, % at 10 µM | hit rate 1.4% among 330,000 | AID 463195, 2010;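 active means inhibition of 40% or more at the single tested concentration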;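 further: wild-type TIM10 isogenic control strain grown at permissive 25 °C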
tim10-1 inh – growth inhibitors of tim10-1 mutant yeast, primary screen, luminescence, uHTS. inhibition, % at 20 µM. AID 463190, 2010. S. cerevisiae tim10-1 ts strain growth, BacTiter-Glo, 24 h. hit rate 2.2% among 330,000;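 active means inhibition of at least 40%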;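 further: mutant grown at 25 °C; 0% = DMSO wells with yeast and 100% = wells holding no yeast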
EBI2 antag – EBI2 receptor antagonists, beta-arrestin recruitment, primary screen, cell-based, luminescence, 7a,25-OHC stimulation, uHTS; G-protein coupled receptor 183 (Homo sapiens), P32249; 7a,25-OHC stimulated; inhibition, % at 5 µM; hit rate 0.81% among 360,000; in the data active means inhibition above about 38%;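 further: enzyme fragment complementation signal reports receptor beta-arrestin coupling in cells; 0% = agonist plus DMSO wells and 100% = wells without agonist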
Target sequence (P32249 whole entry, looked up, the tested form may be a part): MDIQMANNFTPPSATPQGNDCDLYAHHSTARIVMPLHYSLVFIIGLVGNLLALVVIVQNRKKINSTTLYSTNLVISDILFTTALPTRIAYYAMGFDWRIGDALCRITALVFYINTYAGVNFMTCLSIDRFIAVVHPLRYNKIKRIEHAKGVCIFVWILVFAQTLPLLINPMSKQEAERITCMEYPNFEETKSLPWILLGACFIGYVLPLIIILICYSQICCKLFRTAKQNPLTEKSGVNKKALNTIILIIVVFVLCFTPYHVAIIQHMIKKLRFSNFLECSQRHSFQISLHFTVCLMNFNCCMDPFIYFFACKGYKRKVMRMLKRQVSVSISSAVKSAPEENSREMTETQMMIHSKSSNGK
tim23-1 inh – growth inhibitors of tim23-1 mutant yeast, primary screen, luminescence, uHTS. S. cerevisiae tim23-1 growth, BacTiter-Glo luminescence, 24 h. inhibition, % at 20 µM. hit rate 1.3% among 330,000. AID 463212, 2010;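 active means growth inhibition of the mutant yeast at or above 50%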;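 further: temperature-sensitive mutant grown at 25 °C; plate controls were DMSO-treated mutant yeast for no effect and medium wells lacking yeast for full effect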
SKKanGAS inh – S. pyogenes SKKanGAS growth inhibitors in kanamycin, primary screen, streptokinase expression inhibitor project, SKKanGAS strain, BacTiter-Glo luminescence; 6 h; inhibition, % at 7.5 µM; hit rate 1.3% among 300,000; AID 1662, 2009;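 active means mean replicate score, as percent of positive control median, at least 50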;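 further: strain carries kanamycin resistance gene driven by streptokinase promoter and grows in 40 µg/ml kanamycin; loss of luminescence reflects streptokinase promoter inhibition or plain growth inhibition; 0% = median of DMSO wells and 100% = positive control at its reference dose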
PfHsp90 yeast 2 – growth inhibition of PfHsp90-expressing yeast, primary screen, antimalarial PfHsp90 inhibitor project, S. cerevisiae, BacTiter-Glo luminescence, single point, set 2; inhibition, % at 9.4 µM; hit rate 0.32% among 310,000; BacTiter-Glo ATP, 48 h; yeast lacking PDR1 and PDR3 efflux regulators; AID 504621, 2011;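 active means every replicate shows inhibition above about 80%, whatever the replicate mean, limit read from the data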;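 further: 0% = DMSO neutral controls and 100% = 20 µM radicicol positive controls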
tim10-1 confirm – growth inhibitors of tim10-1 mutant yeast, confirmation, single concentration, luminescence, S. cerevisiae | shares compounds with tim10-1 inh | S. cerevisiae tim10-1 ts strain growth, BacTiter-Glo, 24 h | inhibition, % at 20 µM | hit rate 56% among 7,400 | AID 463213, 2010;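 active means inhibition of yeast growth at or above a set limit in either of two repeat tests at 20 µM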;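 further: tim10-1 mutant grown at permissive 25 °C to find synthetic lethal compounds; 0% = DMSO yeast wells and 100% = medium wells without yeast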
TIM10 conf – growth inhibitors of wild-type TIM10 yeast, confirmation, counter-screen for tim10-1 synthetic lethality project, single concentration, luminescence, S. cerevisiae; hit rate 63% among 4,600; AID 463215, 2010; shares compounds with TIM10 inh; inhibition, % at 10 µM; S. cerevisiae tim10 strain growth, BacTiter-Glo luminescence, 24 h;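 active means inhibition of yeast growth at or above a set limit in either of two replicates at 10 µM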;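 further: this counterscreen used the strain with wild-type TIM10; 0% = yeast with DMSO and 100% = medium wells lacking yeast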
An asterisk follows results filed as active. Compounds with a hit are over-represented: about 4.7% of the library has one in this group of screens.

Results for CCC(C)C(=O)Nc1nc(C)c(-c2csc(Nc3ccc(Cl)cc3)n2)s1 (configuration not stated) ?
TIM10 inh: 44*; tim10-1 inh: 40*; EBI2 antag: 36; tim23-1 inh: 41; SKKanGAS inh: 22; PfHsp90 yeast 2: -14; tim10-1 confirm: 24; TIM10 conf: 30

What do the screens show for `Cc1nn(C)cc1S(=O)(=O)Nc1ccc(F)c(F)c1`?
TIM10 inh: -2; tim10-1 inh: -2; EBI2 antag: -5; tim23-1 inh: -4; SKKanGAS inh: 0; PfHsp90 yeast 2: 10

What do the screens show for `CC(C(=O)NCCS(=O)(=O)c1ccc(Cl)cc1)S(=O)(=O)c1ccc(Cl)cc1` (configuration not stated)?
TIM10 inh: -10; tim10-1 inh: 6; EBI2 antag: 7; tim23-1 inh: -3; SKKanGAS inh: 9; PfHsp90 yeast 2: 9

What do the screens show for `Cc1nn(C)c(C)c1NC(=O)Nc1cccc(C(F)(F)F)c1`?
TIM10 inh: -2; tim10-1 inh: -10; EBI2 antag: -1; tim23-1 inh: 8; SKKanGAS inh: -6; PfHsp90 yeast 2: 3

What do the screens show for `NC(=O)/C(=N\OC(=O)c1ccco1)c1nc(-c2ccc(Br)cc2)cs1`?
TIM10 inh: 46*; tim10-1 inh: 43*; EBI2 antag: 3; tim23-1 inh: 47; SKKanGAS inh: -4; PfHsp90 yeast 2: -19; tim10-1 confirm: 40*; TIM10 conf: 43*

Results for CNC(=O)c1c(O)c2cccc3c2n(c1=O)CCC3 ?
TIM10 inh: 31; tim10-1 inh: -14; EBI2 antag: -3; tim23-1 inh: 49; SKKanGAS inh: -1; PfHsp90 yeast 2: -8

Results for CCc1cccc(C)c1NC(=S)NCc1ccc2[nH]c(C)cc2c1 ?
TIM10 inh: 48*; tim10-1 inh: 51*; EBI2 antag: 5; tim23-1 inh: 49; SKKanGAS inh: 7; PfHsp90 yeast 2: -30; tim10-1 confirm: 25; TIM10 conf: 37*

What do the screens show for `O=C(/C=C/c1cccc(Cl)c1)Nn1c(-c2cccs2)nc2ccccc2c1=O`?
TIM10 inh: 43*; tim10-1 inh: 45*; EBI2 antag: 6; tim23-1 inh: 36; SKKanGAS inh: 15; PfHsp90 yeast 2: 14; tim10-1 confirm: 36*; TIM10 conf: 25

How did COc1ccccc1-c1c(-c2ccc(OCC(=O)NN)cc2O)n[nH]c1C(F)(F)F do in these assays?
TIM10 inh: 0; tim10-1 inh: 12; EBI2 antag: -3; tim23-1 inh: 5; SKKanGAS inh: -2; PfHsp90 yeast 2: 25

What do the screens show for `N#Cc1cc(C(=O)c2cc(Cl)ccc2O)cn(-c2ccccc2)c1=O`?
TIM10 inh: 24; tim10-1 inh: 38; EBI2 antag: -12; tim23-1 inh: 42; SKKanGAS inh: -2; PfHsp90 yeast 2: -16

What do the screens show for `O=C(COc1cccc(C(F)(F)F)c1)Nc1ccc(S(=O)(=O)N2CCCC2)cc1`?
TIM10 inh: 68*; tim10-1 inh: 50*; EBI2 antag: 11; tim23-1 inh: 40; PfHsp90 yeast 2: -12; tim10-1 confirm: 53*; TIM10 conf: 51*

Results for c1ccc(-c2nnc(N3CCN(c4ccccn4)CC3)c3ccccc23)cc1 ?
TIM10 inh: 41*; tim10-1 inh: 52*; EBI2 antag: 15; tim23-1 inh: 33; SKKanGAS inh: 16; tim10-1 confirm: 29; TIM10 conf: 8

How did Cc1ccccc1C(=O)O/N=C(\N)c1cccc([N+](=O)[O-])c1 do in these assays?
TIM10 inh: 50*; tim10-1 inh: 68*; EBI2 antag: -3; tim23-1 inh: 48; SKKanGAS inh: -1; PfHsp90 yeast 2: 9; tim10-1 confirm: 74*; TIM10 conf: 48*

How did C=CCc1cccc(/C=N/NC(=O)CCCNc2ccc(C)cc2)c1O do in these assays?
EBI2 antag: -8; SKKanGAS inh: 16; PfHsp90 yeast 2: 6

What do the screens show for `FC(F)(F)Oc1ccc(NC(=S)Nc2ccc(OC(F)(F)F)cc2)cc1`?
TIM10 inh: 57*; tim10-1 inh: 50*; EBI2 antag: 11; tim23-1 inh: 49; SKKanGAS inh: 72*; PfHsp90 yeast 2: 16; tim10-1 confirm: 62*; TIM10 conf: 70*

How did Cc1nc(N2CCC(C)CC2)c2oc3ccccc3c2n1 do in these assays?
TIM10 inh: 46*; tim10-1 inh: 49*; EBI2 antag: 10; tim23-1 inh: 46; SKKanGAS inh: 13; PfHsp90 yeast 2: -6; tim10-1 confirm: 27; TIM10 conf: 47*

Results for CC(=O)c1ccc(-c2ccc([C@H]3[C@H]4C=CC[C@@H](C)[C@@H]4C(=O)N3Cc3ccccc3)c(F)c2)cc1 ?
TIM10 inh: 6; tim10-1 inh: 20; EBI2 antag: 15; tim23-1 inh: 20; SKKanGAS inh: 33; PfHsp90 yeast 2: -11

What do the screens show for `O=C1NC(=O)/C(=C\c2ccccc2OCc2ccccc2)S1`?
TIM10 inh: 43*; tim10-1 inh: 45*; EBI2 antag: -12; tim23-1 inh: 46; SKKanGAS inh: inconclusive; PfHsp90 yeast 2: 0; tim10-1 confirm: 33*; TIM10 conf: 29

How did CCNC(=O)C(=O)N/N=C/c1cc([N+](=O)[O-])ccc1O do in these assays?
TIM10 inh: 35; tim10-1 inh: 13; EBI2 antag: 8; tim23-1 inh: 11; SKKanGAS inh: 2; PfHsp90 yeast 2: -2

How did C=CCc1cccc(/C=N/NC(=O)CNc2ccccc2OC)c1O do in these assays?
TIM10 inh: 97*; tim10-1 inh: 47*; EBI2 antag: 8; tim23-1 inh: 25; SKKanGAS inh: 6; PfHsp90 yeast 2: -18; tim10-1 confirm: 30; TIM10 conf: 47*

How did O=c1c2sccc2[nH]c(=S)n1Cc1ccccc1 do in these assays?
TIM10 inh: -1; tim10-1 inh: 30; EBI2 antag: -9; tim23-1 inh: 35; SKKanGAS inh: -8; PfHsp90 yeast 2: 13

Results for COc1ccc(C(=O)O/N=C(\C)c2ccccc2)cc1 ?
TIM10 inh: 29; tim10-1 inh: 19; EBI2 antag: -6; tim23-1 inh: 45; SKKanGAS inh: 48; PfHsp90 yeast 2: 34

How did O=C(O)CC1S/C(=N/N=C/C2CC=CCC2)NC1=O (configuration not stated) do in these assays?
TIM10 inh: -24; tim10-1 inh: 3; EBI2 antag: -11; tim23-1 inh: 11; SKKanGAS inh: -1; PfHsp90 yeast 2: -14

From PubChem BioAssay
